Screening data: PubChem, National Center for Advancing Translational Sciences (NCATS)
VACV Venus inh – inhibitors of vaccinia virus (Venus reporter) | AID 720580 | 330,000 compounds, 0.46% hits | Vaccinia virus Venus reporter expression, fluorescence | Potency, µM (series often up to 36.5 µM), without a hit: at the top dose activity change, negative = inhibition, most hits filed as inhibitors; calls by dose curve; tested in A549 cells; note: potency is the fitted concentration of half-maximal effect; nearly all actives have a fitted effect of over 30% in size
FMDV antiviral – blocks foot and mouth disease virus; FMDV antiviral cell-based qHTS; Potency, µM (top dose mostly 57.9 µM), for inactives: at the highest dose activity change, negative = inhibition, actives largely listed as inhibitors; 410,000 compounds, 1.2% hits; calls by dose curve; tested in HEK293T cells; note: read-out not given here; potency is the fitted concentration of half-maximal effect; nearly all actives have a fitted effect of over 45% in size
MARV entry inh – inhibitors of Marburg virus binding or cell entry; 300,000 compounds, 1.8% hits; AID 540276; Potency, µM (series often up to 37.8 µM), inactives show at the top dose activity change, negative = inhibition, most hits filed as inhibitors; Marburg virus pseudotyped entry inhibition, cell reporter; calls by dose curve; tested in HEK293 cells; note: potency is the fitted concentration of half-maximal effect
HCMV inh – blocks human cytomegalovirus replication | HFF cells, HCMV-luciferase reporter, 72 h; stronger effect = lower value | activity change, negative = inhibition, % at 57.5 µM | 410,000 compounds, 4.5% hits | AID 1259415; in the data active = activity change below about -60%; inconclusive = no clear call, values can overlap the other calls; inactive = above about -39%
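Human foreskin fibroblasts infected with luciferase-reporter HCMV at MOI 1 PFU/cell, compounds at two doses. Luciferase measured 72 h post infection; normalized to buffer-only basal and Salinomycin (10uM) controls.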
Lassa entry inh – Lassa virus entry inhibition; Lassa virus pseudotype entry inhibition, cell reporter; Potency, µM (highest dose often 37.9 µM), for the others: top-dose activity change, negative = inhibition, actives largely listed as inhibitors; 300,000 compounds, 1.2% hits; AID 540256; calls by dose curve; tested in HEK293 cells; note: potency is the fitted concentration of half-maximal effect; nearly all actives have a fitted effect of over 50% in size
VACV mCherry inh – inhibitors of vaccinia virus infection (mCherry reporter signal); 310,000 compounds, 0.63% hits; Vaccinia virus mCherry reporter infection, fluorescence; Potency, µM (series often up to 36.5 µM), inactives show at the top dose activity change, negative = inhibition, most hits filed as inhibitors; AID 720579; calls by dose curve; tested in A549 cells; note: potency is the fitted concentration of half-maximal effect; nearly all actives have a fitted effect of over 35% in size
* = called active by the depositor; i = inactive; ? = inconclusive; . = no result shown; ! = not active in a repeat; [ ] = another dose, or the depositor's remark. An excerpt weighted towards active compounds, which were near 6.5% of everything screened. % is set by controls: 0 for no effect and ±100 for the full control effect.

SMILES | VACV Venus inh | FMDV antiviral | MARV entry inh | HCMV inh | Lassa entry inh | VACV mCherry inh
Cc1nn(CC(=O)Nc2c(C)n(C)n(-c3ccccc3)c2=O)c(C)c1[N+](=O)[O-] | -8.8% | -15.9% | 4.5% | -10.0 | 25.7% | -0.8%
CCOC(=O)CCCc1ccc(/C(C)=N/NC(N)=S)cc1 | ? | -24.6% | ? | -23.2 | ? | ?
CSc1ccc(/C=N/NC(=O)c2ccc(C)c(C)c2)cc1 | -20.3% | 23.1% | -18.7% | 4.1 | ? | -11.7%
CCOc1ccccc1NC(=O)CCS(=O)(=O)c1ccc2c(c1)oc(=O)n2C | 6.3% | -20.3% | . | 7.2 | 11.1%[46.1 µM] | -4.3%
Cc1ccc(-c2nnc(SCC(=O)N/N=C/c3ccccc3C(=O)O)n2-c2ccccc2)cc1 | . | . | . | 14.5 | . | .
CC(C)OC(=O)c1ccc(NCc2cc(O)ccc2O)cc1 | -16.2% | 6.31µM* | 2µM* | -62.7* | 12.6µM* | ?
COc1cc(/C=N/NC(=O)COc2ccc(C)cc2)ccc1OC(=O)c1cccs1 | 5.6% | 0.6% | 9.7% | -9.1 | 9.2µM* | 9.2%
Fc1ccc(Nc2nc(N3CCOCC3)nc(N3CCOCC3)n2)cc1 | -20.4% | -19.2% | 7.08µM* | 0.0 | ? | -15.9%
CCOc1ccc(OCC)c(NC(=O)CN(C)S(=O)(=O)c2ccc3nc(C)sc3c2)c1 | -23.8% | 31.6µM* | -2.5% | ? | ? | ?
CCOC(=O)c1cnc(S[C@@H]2CC(=O)N(c3cccc(OC)c3)C2=O)nc1N | . | . | 13.2% | . | . | .
CC(C)CO/N=C1\C[C@@H](O)[C@@H](O)[C@@H]2[C@@H]3C(=O)N(C[C@@H]4CCCO4)C(=O)[C@@H]3CC[C@H]12 | . | . | 10.4%[14.2 µM] | . | . | .
Cc1cc(C)nc(OC(C(=O)O)C(OCC(C)C)(c2ccccc2)c2ccccc2)n1 (centres undefined) | . | -16.0% | . | -10.5 | . | .
OC(c1cccc(Cl)c1)c1nc(/C=C/c2ccc(C(F)(F)F)cc2)cs1 (centres undefined) | 0.7% | -22.4% | . | -0.7 | . | -3.2%
Cc1cc(C)cc(NC(=O)c2oc3ccc4c(c3c2C)C(=O)CC(C)(C)O4)c1 | -4.1% | -2.6% | . | -105.3* | 6.8%[46.1 µM] | -8.1%
O=C(Nc1nc2ccccc2n1CCN1CCOCC1)c1ccccc1 | -14.0% | -20.0% | -8.4% | 5.2 | -14.6% | -3.7%
COc1cc(/C=N/NC(=O)c2cccc([N+](=O)[O-])c2)ccc1O | . | 16.6% | . | -26.7 | . | .
Oc1cc(NCc2ccc(F)cc2)cc2cccnc12 | . | -1.9% | . | -92.7* | . | .
CCOC(=O)CNC(=O)CN1C(=O)CC(c2ccccc2)S(=O)(=O)c2ccccc21 (centres undefined) | 3.6% | 10.5% | 2.2%[46.1 µM] | 2.5 | 4.9% | 1.5%
CC1CC(C)CN(C(=O)c2ccc3c(=O)n(Cc4ccc5c(c4)OCO5)c(=S)[nH]c3c2)C1 (centres undefined) | . | -26.5% | 17.2% | -80.6* | 4.3% | .
CC(C)(C)N1CC(c2nc3ccccc3n2Cc2ccc(Cl)cc2)CC1=O (centres undefined) | . | -23.7% | ? | -1.2 | 3.4% | .
O=C(N/C(=C/c1ccc(Br)cc1)C(=O)N1CCOCC1)c1cccs1 | -14.4% | 21.5% | -0.5%[46.1 µM] | -62.2* | 17.9% | i
Cn1c(=O)c2c(ncn2CCO)n(C)c1=O | -10.8% | -18.1% | 9.7% | 5.8 | . | -7.9%
CCOc1cc2c(cc1OCC)-n1cccc1C(c1ccc(C(C)C)cc1)NC2 (centres undefined) | -11.8% | ? | ? | -67.9* | ? | ?
O=C(NCc1ccncc1)c1ccc(N2CCCC2)c([N+](=O)[O-])c1 | -7.5% | -23.7% | -5.5%[46.1 µM] | -62.2* | -6.7% | -15.0%
Nc1c(C(O)(C(F)(F)F)C(F)(F)F)cc(C(O)(C(F)(F)F)C(F)(F)F)c2ccccc12 | ? | ? | 11.2µM* | . | 22.4µM* | 11.2µM*
SMILES | VACV Venus inh | FMDV antiviral | MARV entry inh | HCMV inh | Lassa entry inh | VACV mCherry inh
CC(=O)c1ccc(S(=O)(=O)N2CCN(C(=O)C3CCCC3)CC2)cc1 | 6.4% | -14.2% | 7.9%[46.1 µM] | -1.6 | . | -5.3%
CC1(C)CC(N2CCCC2)=CC(=[N+]2CCCC2)C1 | . | ? | 2.06µM* | -94.2* | ? | .
CCOC(=O)c1cc2c(=O)n3ccccc3nc2n(CCOC)c1=NC(=O)c1c(-c2c(F)cccc2Cl)noc1C | 0.8% | -3.8% | ? | -60.6*! | ? | -3.3%
COc1ccc(Cl)cc1NC(=O)CCS(=O)(=O)c1nc(-c2cccs2)cc(C(F)(F)F)n1 | -19.3% | 31.6µM* | 17.6%[46.1 µM] | -93.8* | ? | -22.2%
COc1cccc(-c2ccnc(-n3ncc(C(=O)NCC4(N5CCCCC5)CCCC4)c3C)n2)c1 | 6.9% | -5.9% | . | . | . | -8.2%
COc1ccccc1N1CCN(CCCCNC(=O)c2ccc3ccccc3c2)CC1 | -10.6% | ? | 8.91µM* | -6.7 | . | i
Cc1nc(NC(=O)/C=C/c2ccc(Cl)cc2Cl)sc1C(=O)N(C)C | -6.3% | -4.0% | ? | -61.1* | 14.5% | i
